Caspase-7 inhib: caspase-7 (human) inhibition, allosteric or competitive; 0.02% of 75,000 active; Potency, µM (highest dose often 57.5 µM), hits mostly inhibitors; recombinant caspase-7, Ac-DEVD-AFC fluorescence rate; active means well fitted inhibition curve with a large enough effect in the main read-out, with a control signal flat, not every such curve was filed as active; inconclusive means small, poorly fitted or top-dose-only effect, or a change in a side signal
Casp1 inh: allosteric or competitive inhibitors of human caspase-1; P29466; Caspase-1 enzyme, Ac-WEHD-AFC fluorogenic rate; Potency, µM (series often up to 57.5 µM), usual class: inhibitors; 0.03% of 75,000 active; AID 900
15-hLO-2 inh: inhibitors of human 15-lipoxygenase 2 (ALOX15B); Potency, µM (highest dose often 57.1 µM), usual class: inhibitors; purified 15hLO-2, xylenol orange hydroperoxide absorbance; AID 881; O15296; 0.56% of 110,000 active; further: nearly all actives have a fitted effect of over 60% in size
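Screening format was qHTS against 50 nM purified 15hLO-2 in Hepes pH 7.5 with detergent. Activity follows hydroperoxide formation from 45 uM arachidonic acid, measured as 573:405 nm absorbance ratio of the ferric-xylenol orange complex.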
HEK293 cAMP cs: parental HEK293 cAMP activation (counter-screen); parental HEK293 CNG cAMP sensor, membrane potential fluorescence; Potency, µM (top dose mostly 57.1 µM), usual class: activators; 2.5% of 73,000 active; further: nearly all actives have a fitted effect of over 55% in size
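Parental HEK 293 cells stably expressing a cAMP-gated CNG channel were loaded with membrane potential dye containing 100 uM RO 20-1724 for 60 min. Compound added for 30 min; depolarization read as fluorescence intensity at 590 nm.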
ALOX15 inhib: inhibitors of human 15-lipoxygenase (ALOX15); purified 15hLO-1, xylenol orange hydroperoxide absorbance; Potency, µM (highest dose often 57.1 µM), actives largely listed as inhibitors; 1.4% of 74,000 active; P16050; further: nearly all actives have a fitted effect of over 55% in size
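Readout: Fe(III)-xylenol orange absorbance, 573-to-405 nm ratio as reaction progress. Enzyme 40 nM purified human 15hLO-1, substrate 50 uM arachidonic acid, 6 min RT after 15 min compound preincubation; Hepes pH 7.5 buffer with Triton X-100.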
TSHR agonist: agonists of human thyroid stimulating hormone receptor; P16473; HEK293-CNG-TSHR cells (CNG channel as cAMP sensor), membrane potential dye, cAMP; Potency, µM (series often up to 57.1 µM), hits mostly activators; 0.48% of 73,000 active; active means well fitted activation curve with a large enough effect in the main read-out, with a control signal flat, not every such curve was filed as active; inconclusive means small, poorly fitted or top-dose-only effect, or a change in a side signal; inactive means no such curve, though single readings can be large or run the other way; reference of the percent scale not stated here;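 further: the control signal comes from parental cells without the receptor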
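cAMP rise detected as CNG-channel membrane depolarization by fluorescent dye (emission 590 nm), 30 min after compound, following 60 min dye loading containing 100 uM RO 20-1724 at room temperature. Cells: TSHR/CNG HEK 293, with parental CNG HEK 293 as control.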
Large screens that a line does not name were inactive; ! = a repeat was not active. The list is not random: actives were taken first. Their share in the collection is about 3%. Unless noted, the call rests on the fitted dose curve; in most records, active means well fitted curve in the direction sought with a large enough effect; inconclusive means small, poorly fitted or top-dose-only effect, or another doubt; inactive means no such curve, though single readings can be large; an effect the other way counts as inactive or inconclusive.

Cc1ccc(C(C(=O)NC2CCCC2)N(Cc2ccc(F)cc2)C(=O)c2csnn2)o1 (stereo not drawn)	HEK293 cAMP cs 15.8µM, TSHR agonist inconclusive
CCCc1cc(=O)n2[nH]c(-c3cc(OC)c(OC)c(OC)c3)nc2n1	TSHR agonist 25µM
O=C(NC1CCCCC1)C(c1ccco1)N(Cc1ccco1)C(=O)c1ccco1 (stereo not drawn)	HEK293 cAMP cs 15.8µM, ALOX15 inhib inconclusive, TSHR agonist inconclusive
COCc1cc(C)nc(SCC(=O)c2ccc(O)c(O)c2)c1C#N	ALOX15 inhib 3.2µM (no result: TSHR agonist)
Oc1ccc2ccccc2c1Cc1c(O)ccc2ccccc12	none
Cc1nn(Cc2ccccc2)c(Cl)c1C(=O)OCc1nnc(-c2ccc(Cl)cc2)o1	HEK293 cAMP cs 25µM, TSHR agonist inconclusive
CN(Cc1ccco1)c1ncnc2ccc(-c3cccnc3)cc12	ALOX15 inhib inconclusive
Cn1c(=O)c2c(nc(CN3CCN(c4cccc(Cl)c4)CC3)n2CCc2ccccc2)n(C)c1=O	HEK293 cAMP cs 7.9µM, TSHR agonist inconclusive (no result: 15-hLO-2 inh)
CC(=O)NCCNc1ncnc2ccc(-c3ccccc3C#N)cc12	ALOX15 inhib inconclusive
Cc1cc(-n2c(C)cc(C(=O)CSc3nnnn3-c3ccccc3)c2C)no1	TSHR agonist 20µM
O=C(CSc1nnc(COc2ccc(Cl)cc2)n1Cc1ccco1)c1ccccc1F	HEK293 cAMP cs 25µM, TSHR agonist inconclusive
O=C(c1ccncc1)N1CCC2(CCCN(c3ccncc3)C2)CC1	none
CCOC(=O)NC1(NC2CCCCC2)Oc2ccccc2O1	ALOX15 inhib 25µM
CCOCCCN(C(=O)CNC(=O)c1ccco1)C(C(=O)NC1CCCC1)c1ccccc1C (stereo not drawn)	HEK293 cAMP cs 31.6µM, TSHR agonist inconclusive
COc1ccc(-c2cn3c(C)c(C(=O)Nc4ccncc4)sc3n2)cc1	none (no result: Caspase-7 inhib, Casp1 inh, HEK293 cAMP cs, ALOX15 inhib, TSHR agonist)
c1ccc2c(N3CCCCC3)nc(N3CCCC3)nc2c1	HEK293 cAMP cs 13µM, TSHR agonist inconclusive
COc1cc(-c2nn3c(-c4ccco4)nnc3s2)cc(OC)c1OC	none (no result: Caspase-7 inhib, Casp1 inh, HEK293 cAMP cs, ALOX15 inhib, TSHR agonist)
O=C(N[C@@]1(C(=O)O)C[C@@H]1c1ccccc1)c1ccccc1	none
CCOC(=O)c1sc(NC(=O)CSc2nnnn2-c2ccc(C)cc2C)nc1C	HEK293 cAMP cs 25µM, TSHR agonist inconclusive
O=c1c(O)c(-c2cc(O)c(O)c(O)c2)oc2cc(O)cc(O)c12	15-hLO-2 inh inconclusive, ALOX15 inhib 2.5µM
Cc1cc(=O)[nH]c(SCCOc2ccc(OC(C)C)cc2)n1	none
CCCCC#Cc1nc(N)c2ncn([C@@H]3O[C@@H](C(=O)NCC)[C@H](O)[C@@H]3O)c2n1	HEK293 cAMP cs 2µM, TSHR agonist inconclusive
Cc1cc(C(=O)CSc2nnnn2-c2ccc(Cl)cc2)c(C)n1CC1CCCO1 (stereo not drawn)	HEK293 cAMP cs inconclusive, TSHR agonist inconclusive
Clc1ccc(-c2ccc(-c3nn4c(-c5ccco5)nnc4s3)o2)cc1	HEK293 cAMP cs inconclusive, ALOX15 inhib 16µM, TSHR agonist inconclusive (no result: 15-hLO-2 inh)
COc1ccc(-c2[nH]ncc2Oc2ccccc2OC)c(O)c1	ALOX15 inhib inconclusive
Cc1ccccc1Cn1cc(S(=O)(=O)CC(=O)N2CCCCC2)c2ccccc21	HEK293 cAMP cs 32µM, TSHR agonist inconclusive (no result: 15-hLO-2 inh)
CCN(CC)C(C)CN1c2ccccc2Sc2ccccc21 (stereo not drawn)	15-hLO-2 inh 13µM, ALOX15 inhib 25µM (no result: HEK293 cAMP cs, TSHR agonist)
O=C(Cn1nc(C(F)(F)F)c2c1CCCC2)Nc1ccc2c(c1)OCO2	none (no result: Caspase-7 inhib)
CCCCCCCN	none
CCNc1ncc2nc(-c3ccc(F)cc3)c(=O)n(-c3ccccc3)c2n1	Caspase-7 inhib inconclusive, HEK293 cAMP cs inconclusive, TSHR agonist inconclusive (no result: Casp1 inh)
Cn1c(=O)c2c(nc(CN3CCN(c4ccccc4)CC3)n2CCc2ccccc2)n(C)c1=O	HEK293 cAMP cs inconclusive, TSHR agonist inconclusive (no result: 15-hLO-2 inh)
Nc1c2c(nc3ccccc13)CCCC2	ALOX15 inhib 13µM!, TSHR agonist inconclusive
